Inconclusive results are not listed. Activity calls are given as the source filed them. Calls follow the shape of the dose curve; as a rule, active = well fitted curve in either direction with a large enough effect; inconclusive = small, poorly fitted or top-dose-only effect; inactive = flat fitted curve, though single readings scatter.

Chain of Neuropeptide S receptor (Homo sapiens) (Q6W5P4 whole entry, looked up): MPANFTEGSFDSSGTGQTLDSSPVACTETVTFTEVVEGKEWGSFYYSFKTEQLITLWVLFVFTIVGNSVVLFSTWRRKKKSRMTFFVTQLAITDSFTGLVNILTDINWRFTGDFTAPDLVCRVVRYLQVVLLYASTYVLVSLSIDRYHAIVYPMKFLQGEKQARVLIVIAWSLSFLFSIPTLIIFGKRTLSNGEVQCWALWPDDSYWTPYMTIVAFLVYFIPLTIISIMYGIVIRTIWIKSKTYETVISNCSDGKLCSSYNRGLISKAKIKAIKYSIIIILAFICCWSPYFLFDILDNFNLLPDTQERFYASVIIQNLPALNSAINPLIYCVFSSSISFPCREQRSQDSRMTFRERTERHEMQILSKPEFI

This assay has as its target Neuropeptide S receptor (Homo sapiens) (UniProt Q6W5P4). As to the kind of experiment: Confirmation Concentration-Response Assay for Antagonists of the Neuropeptide S Receptor: Robust Characterization of cAMP Signal Transduction. The note with it: CHO-NPSR cells, NPS-stimulated cAMP TR-FRET. The text has this: NIH Chemical Genomics Center [NCGC] NIH Molecular Libraries Probe Production centers Network [MLPCN] MLPCN Grant: X01-DA026210-01 Assay Submitter (PI): Heilig, Markus Alexander NCGC Assay Overview: Neuropeptide S receptor (NPSR), previously known as GPR154, is a recently de-orphanized G protein coupled receptor. Its endogenous ligand is the 20 amino acids peptide Neuropeptide S (NPS). […] NPS and its receptor are found in various tissues. Specifically they are highly expressed in brain areas that have been implicated in modulation of arousal, stress and anxiety. Central administration of NPS in mice produces an unusual profile of activity by inducing wakefulness and arousal, while at the same time suppressing anxiety. Therefore, NPSR may represent a novel drug target for the treatment of sleep and anxiety disorders. To identify NPSR antagonists, we developed a cell-based cAMP assay. NPS can stimulate the production of cAMP in Chinese hamster ovary cells stably expressing NPS receptor. This change in intracellular cAMP level can be detected by a homogeneous LANCE cAMP assay based on the TR-FRET (time resolved fluorescence resonance energy transfer) between a europium-labeled cAMP tracer complex and a cAMP-specific antibody labeled with Alexa Fluor 647. The europium-labeled cAMP tracer complex is formed by the tight interaction between Biotin-cAMP (b-cAMP) and streptavidin labeled with Europium-W8044 chelate (Eu-SA). Light pulse at 320 nm excites the europium of the cAMP tracer and the energy emitted is transferred to the Alexa molecule bound to the cAMP antibody, generating a TR-FRET signal at 665 nm. Residual energy from the europium will produce a light at 620 nm. The native unlabeled cAMP from cell lysates competes with the europium-cAMP tracer for antibody binding and reversely reduces the emission signal of Alexa by interrupting FRET between the two labeled molecules. Both emission signals from the FRET donor (620 nm) and the acceptor (665 nm) can be detected by a plate reader in the TRF mode. Expression of result in fluorescence ratio (665 nm/620 nm) helps to normalize differences due to cell density and reagent dispensing. This assay was successfully optimized to a 1536-well plate format. Select compounds from the primary screen (AID 1461) were chosen for confirmation based on potency, efficacy, SAR, and activity across other assays in PubChem and at NCGC. Other compounds are analogs of active compounds from the primary screen. This particular assay uses a high density of sampling across concentration-response space to establish more confidence estimates of potency.
NCGC Assay Protocol Summary: A Chinese hamster ovary (CHO) cell line stably expressing the NPS receptor (CHO-NPSR) was obtained from Dr. Heilig lab at NIAAA and maintained in F-12 Kaighn's media (Invitrogen, Carlsbad, CA, 21127) supplemented with 10 % FBS, 100 units/ml penicillin, 100 ug/ml streptomycin and 250 ug/ml geneticin at 37C, 5% CO2 in a humidified atmosphere. Before the assay, aliquots of cells were frozen and stored at -135C. The assay was performed in 1536-well format. Data are reported for both the ratio of the two emission wavelengths, and also for the component 'donor' channel, Em2=620. […] IC50 values were determined from concentration-response data modeled with the standard Hill equation. NPS 1536-well assay protocol: (1) Fresh or frozen CHO-NPSR cells were suspended in F-12 Kaighn's media supplemented with 10 % FBS, 100 units/ml penicillin and 100 ug/ml streptomycin. Cells were plated at 4 ul/well (1200 cells) to white, tissue culture treated 1536-well plates, and then cultured at 37C, 5 % CO2 for 16 to 30 hours. (2) Add 23 nl/well of compound in DMSO solution. The final titration for each compound was between 0.6 nM and 46 uM. […]
On the technique in general: Time-resolved FRET reads energy transfer from a long-lived donor to a nearby acceptor.
For `Cc1c(P(=S)(c2ccccc2)c2ccccc2)[n+]2ccccc2n1C/C=C/c1ccccc1`, the Potency was 0.0445 µM (active).

For the molecule `Cc1c(P(=S)(c2ccccc2)c2ccccc2)[n+]2ccccc2n1CCCc1ccccc1`, the Potency was 0.106 µM (active).

Turning to `Cc1c(P(=S)(c2ccccc2)c2ccccc2)[n+]2ccccc2n1C`, the Potency is 1.67 µM (active).

As to `Cc1c(P(=S)(c2ccccc2)c2ccccc2)[n+]2ccccc2n1Cc1ccccc1`, the Potency is 1.25 µM (active).

For the molecule `Cc1c(P(=S)(c2ccccc2)c2ccccc2)[n+]2ccccc2n1CCCCc1ccccc1`, the Potency is 0.0011 µM (active).

Take `Cc1c(P(=S)(c2ccccc2)c2ccccc2)[n+]2ccccc2n1CCCCCc1ccccc1`: the Potency was 0.705 µM (active).

Consider `Cc1nc2ccccn2c1P(=S)(c1ccccc1)c1ccccc1`, for which the Potency was 17.7 µM (active).

As to `Cc1c(P(=S)(c2ccccc2)c2ccccc2)[n+]2ccccc2n1CCc1ccccc1`, the Potency is 2.1 µM (active).

(Values after PubChem BioAssay AID434936 (National Center for Advancing Translational Sciences (NCATS), 2010).)
